Assay results: PubChem BioAssay (NCI)
About 79,000 compounds went through this panel and 15% of them were active in at least one assay; those are over-represented in the sample as a whole. Unmarked numbers belong to inactive results. Active and inactive are the calls of the source. No stated cut-off is given here; in the data, active means growth inhibition above about 70%; inactive means the rest.

Assays:
[1] = NCI Yeast Anticancer Drug Screen. Data for the rad50 strain (AID 155);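 further: 0% = growth of vehicle-only cultures of the same strain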; details: S. cerevisiae rad50 strain growth inhibition, hits give high values
In short: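 Yeast carrying a defined DNA repair defect were exposed to test compounds, and growth was compared with vehicle-treated controls to give percent inhibition.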

[2] = NCI Yeast Anticancer Drug Screen. Data for the mec2-1 strain (AID 157); details: S. cerevisiae mec2-1 strain, hits give high values
In short: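 Compounds were applied to mec2-1 yeast cells. Their growth was then compared with that of vehicle-treated cultures to give growth inhibition.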

[3] = NCI Yeast Anticancer Drug Screen. Data for the sgs1 mgt1 strain (AID 161);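 further: 0% = growth of cultures given vehicle only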; details: S. cerevisiae sgs1 mgt1 strain, hits give high values
In short: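 Compounds are added to genetically altered yeast, and growth is compared with cultures given vehicle alone to give percent inhibition.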

[4] = NCI Yeast Anticancer Drug Screen. Data for the cln2 rad14 strain (AID 165);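 further: 0% = growth equal to vehicle treated cultures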; details: S. cerevisiae cln2 rad14 strain, hits give high values
In short: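 Strain: cln2 rad14 yeast, altered in cell cycle control and DNA damage repair. Read-out: growth inhibition vs vehicle.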

[5] = NCI Yeast Anticancer Drug Screen. Data for the bub3 strain (AID 167); details: S. cerevisiae bub3 mutant strain, hits give high values
In short: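 Compounds were applied to a genetically altered yeast strain carrying a cell-cycle control defect. Growth inhibition was scored against vehicle-treated controls.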

[6] = NCI Yeast Anticancer Drug Screen. Data for the mlh1 rad18 strain (AID 175); details: S. cerevisiae mlh1 rad18 strain growth inhibition, hits give high values
In short: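 A repair-deficient yeast strain is exposed to test compound, and growth is scored relative to vehicle-treated controls.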

[7] = at 5.0 µM (retest, dose inferred, filed as 0.5)
[8] = at 50.0 µM (retest, dose inferred, filed as 5.0)

SMILES	growth inhibition [1, 7] [%]	growth inhibition [1, 8]	growth inhibition ([1]; at 50.0 µM)	growth inhibition [2, 7] [%]	growth inhibition [2, 8]	growth inhibition ([2]; at 50.0 µM)	growth inhibition [3, 7] [%]	growth inhibition [3, 8]	growth inhibition ([3]; at 50.0 µM)	growth inhibition [4, 7] [%]	growth inhibition [4, 8]	growth inhibition ([4]; at 50.0 µM)	growth inhibition [5, 7] [%]	growth inhibition [5, 8]	growth inhibition ([5]; at 50.0 µM)	growth inhibition [6, 7] [%]	growth inhibition [6, 8]	growth inhibition ([6]; at 50.0 µM)
CSC(=S)OC1CC(n2cnc3c(NC(=O)c4ccccc4)ncnc32)OC1CO[Si](C)(C)C(C)(C)C (configuration not stated)	1	-1%	6.5%	0	2%	-3.65%	-1	2%	10.4%	-1	6%	73% (active)	-1	-5%	1.45%	0	-1%	16.6%
O=c1ccc2nc3ccccc3ccc-2c1	-159	-139%	23%	-53	-55%	15.2%	-61	-64%	18.3%	-46	-58%	20.6%	-63	-79%	62%	-117	-110%	62.5%
COc1cccc(C2c3cc4c(cc3OC(NNc3ccccc3)C2C)OCO4)c1O (configuration not stated)	-8	88% (active)	94% (active)	-5	79% (active)	95.3% (active)	1	93% (active)	95.8% (active)	19	88% (active)	94.2% (active)	-8	97% (active)	96.8% (active)	27	91% (active)	95.7% (active)
CN(C)CCC(=O)c1ccc2c(ccc3ccccc32)c1	5	36%	69.7%	10	83% (active)	66.8%	8	92% (active)	90.5% (active)	-3	51%	-7.8%	6	94% (active)	84.7% (active)	0	90% (active)	77.2% (active)
COc1ccc(C2c3cc4c(cc3OC(O)(CO)C2C(=O)O)OCO4)cc1 (configuration not stated) (tested in a mixture with another compound)	-6	86% (active)	53.5%	-11	75% (active)	81.3% (active)	-6	40%	27.8%	-6	90% (active)	37%	-18	95% (active)	87% (active)	-8	89% (active)	81.8% (active)
CN1C/C(=C\c2ccccc2)C(=O)/C(=C/c2ccccc2)C1	13	99% (active)	54.5%	16	100% (active)	10.2%	19	99% (active)	19%	14	98% (active)	52.5%	10	99% (active)	14.6%	11	99% (active)	21.4%
Cc1ccc(S(=O)(=O)C(C#N)(CCC(=O)/C=C/c2ccccc2)CCC(=O)/C=C/c2ccccc2)cc1	1	6%	16.2%	-4	35%	2.35%	2	-2%	26.9%	3	4%	77.3% (active)	-3	-2%	-9.3%	1	-28%	20%
COc1ccc2c(c1)CCn1c(C)c(COC(=O)NC(C)C)c(COC(=O)NC(C)C)c1-2	17	98% (active)	88.7% (active)	0	98% (active)	92.3% (active)	33	98% (active)	89.2% (active)	10	97% (active)	90.3% (active)	15	98% (active)	88.7% (active)	17	98% (active)	87.7% (active)
CCOc1ccccc1N=Nc1ccc2oc(=O)c(C(=O)Nc3cccc(C)c3)cc2c1	3	13%	52.1%	3	-2%	25.9%	8	-5%	64.8%	-4	4%	-76%	-4	-12%	9.9%	3	12%	89% (active)
O=C(O)c1ccc([N+](=O)[O-])o1	6	32%	61%	1	16%	25.1%	4	27%	70.8% (active)	3	11%	17.6%	-3	10%	38.3%	6	41%	71.5% (active)
S=C(Nc1ccccc1)NC1CC2C=CC1CC2 (configuration not stated)	-9	-4%	-5%	-11	-12%	7.2%	-4	2%	1.6%	-23	-11%	31.6%	-4	0%	19.6%	-4	-13%	13.2%
COC(=O)c1cc(-c2ccc([N+](=O)[O-])cc2)c2c(=O)n(-c3ccccc3)[nH]c2n1	0	84% (active)	89.8% (active)	-1	75% (active)	91.1% (active)	-1	85% (active)	61.1%	-3	77% (active)	42.4%	-3	83% (active)	50.2%	-3	86% (active)	92.2% (active)
c1ccc(B2OC(c3ccccc3)C(c3ccccc3)O2)cc1 (configuration not stated)	-19	-12%	3.35%	-18	-21%	-0.45%	-7	-9%	10.8%	24	7%	5.85%	-4	-3%	11.2%	-13	9%	8.85%
CC1Cc2ccc3c(c2C(c2ccc4c(c2)OCO4)C1C)OCO3 (configuration not stated)	-4	-16%	-3.7%	3	-19%	-15.1%	1	14%	-5.1%	-23	-14%	-4.7%	-5	-3%	-3.35%	-11	26%	8.9%
COC(=O)c1ccc2ccccc2c1C(=O)c1ccc(F)cc1	-1	94% (active)	96.8% (active)	2	96% (active)	95.5% (active)	4	95% (active)	96.2% (active)	11	90% (active)	61.7%	25	97% (active)	97.4% (active)	2	95% (active)	95% (active)
COc1ccc2c(c1)CCCN2S(=O)(=O)c1ccc(N)cc1	-1	18%	45.5%	-3	5%	27.1%	-2	16%	36.8%	0	13%	-6.65%	3	49%	32.2%	-2	12%	47%
CC1(C)CC(=O)C2=C(C1)Nc1ccccc1CC2c1c[nH]c2ccccc12 (configuration not stated)	-6	77% (active)	-7.2%	-1	85% (active)	3.35%	-8	68%	5.35%	-62	82% (active)	52.2%	-4	68%	10.8%	0	84% (active)	0%
O=c1oc2c(-c3ccccc3)cccc2c(O)c1-c1ccccc1	-2	58%	48.6%	-2	86% (active)	60.2%	3	87% (active)	58.9%	0	36%	33%	-4	79% (active)	55%	0	81% (active)	70.5% (active)
Cc1cccc(Cl)c1NC(=S)Nc1cccc(C(F)(F)F)c1	-4	2%	88.8% (active)	2	8%	89.4% (active)	10	1%	92.3% (active)	24	23%	88.3% (active)	20	9%	89.6% (active)	-21	17%	86.2% (active)
